Where “and” joins values, the source holds several entries; their conditions need not be identical. Equal values may be shown once. More than one record can exist for a structure, and the calls need not agree. Calls of active or inactive are those of the source. The calls were made as follows: active = hit-call score of the fitted dose curve at least 0.9, where 1 is the maximum; inactive = score below 0.9.
Assay: CCTE_Mundy_HCI_Cortical_Synap_Neur_Matur_SynapseCount: CCTE's Synaptogenesis and Neurite Maturation Assay in rat cortical cells for Synapse Count, Mundy Lab (AID 2284218)
Description: CCTE_Mundy_HCI_Cortical_Synap&Neurite_Matur is a multiplexed, cell-based-readout assay that uses rat primary cortical cells with measurements taken at 288.33 hours after chemical dosing in a microplate: 96-well plate.CCTE_Mundy_HCI_Cortical_Synap_Neur_Matur_SynapseCount is one of eight components of the CCTE_Mundy_HCI_Cortical_Synap&Neurite_Matur assay. It measures synaptogenesis and neurite maturation related to number of synapses per neuron using High Content Imaging of fluorescently labelled markers.[…] Using a type of morphology reporter, loss -of-signal activity can be used to understand developmental effects.
Cells are plated onto 96 well plates and allowed 2 hr for attachment to the substrate. At days in vitro (DIV) 5, Cytosine Arabinoside (AraC) is added to arrest glial cell growth. Chemicals are dosed and a media change is performed at DIV 7 of differentiation and is continued through DIV 12 when the experiment is terminated. Cells are fixed with […] and Hoechst Dye. Cells are stained using Millipore Mouse anti-MAP2MAB3418 (1:800) and Millipore Rabbit anti-Synaptophysinsc-1750 (1:250) primary antibodies and Alexa Fluor-488 goat anti-mouse and AlexaFluor-546 goat anti-rabbit secondary antibodies to label neuronal cell nuclei, synapses and neurites. A Cellomics ArrayScan VTi HCS Reader is used for automated image acquisition and analysis of neurite outgrowth.

Row | SMILES | AC50 | outcome
1 | C=CCC1=C(C)[C@@H](OC(=O)[C@@H]2[C@@H](C=C(C)C)C2(C)C)CC1=O | 22.2 µM (active) | 
2 | COP(N)(=O)SC (stereo not drawn) |  | inactive
3 | Cc1ccc(-c2c(Cl)nc(C#N)n2S(=O)(=O)N(C)C)cc1 | 74.3 µM (active) | 
4 | CCCCNC(=O)n1c(NC(=O)OC)nc2ccccc21 |  | inactive
5 | COC(=O)N(OC)c1ccccc1COc1ccn(-c2ccc(Cl)cc2)n1 | 0.0709 µM (active) | 
6 | CCOC(=O)CC(SP(=S)(OC)OC)C(=O)OCC (stereo not drawn) | 50 µM (active) | inactive
7 | CCCCC(CC)COC(=O)c1ccccc1C(=O)OCC(CC)CCCC (stereo not drawn) | 6.28 µM (active) and 4 µM (active) | 
8 | CO/C=C(/C(=O)OC)c1ccccc1Oc1cc(Oc2ccccc2C#N)ncn1 | 3.62 µM (active) | 
9 | C=CCC1=C(C)C(OC(=O)C2C(C=C(C)C)C2(C)C)CC1=O (stereo not drawn) |  | inactive
10 | CCOc1cc(Oc2ccc(C(F)(F)F)cc2Cl)ccc1[N+](=O)[O-] | 11.9 µM (active) | 
11 | C=CC1(C)OC(=O)N(c2cc(Cl)cc(Cl)c2)C1=O (stereo not drawn) |  | inactive
12 | CCCCOC(=O)c1ccccc1C(=O)OCCCC | 50 µM (active) | 
13 | N#Cc1nn(-c2c(Cl)cc(C(F)(F)F)cc2Cl)c(N)c1S(=O)C(F)(F)F (stereo not drawn) | 3.22 µM (active) | 
14 | CC(C)(C)c1ccc(CSc2cnn(C(C)(C)C)c(=O)c2Cl)cc1 | 0.000602 µM (active) | 
15 | COP(=S)(OC)Oc1nc(Cl)c(Cl)cc1Cl | 22.4 µM (active) | 
16 | CNC(=O)ON=CC(C)(C)SC |  | inactive
17 | CN(C)C(=S)SSC(=S)N(C)C | 0.0587 µM (active) | 
